# Hits are enriched below; roughly 19% of the tested compounds scored in any of these assays.
# IL1B secr inh: inflammasome signaling inhibition, IL-1 beta readout. THP-1 LPS/ATP IL-1B secretion, AlphaLISA, 16 h; hits give low values. activity change, % at 57.5 µM. 4.7% of 360,000 active. AID 743279; in the data active means activity change below about -50%; inconclusive means mostly about -30% to -49%
#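 THP-1 cells pretreated 1 hr with compounds (up to 57.5 uM final), then stimulated with LPS (250 ng/mL final) plus ATP (1.25 mM final); secreted IL-1B measured by AlphaLISA after 16 hr, decreased signal indicating inhibition.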
# ELG1 DNA repair: ELG1-dependent DNA repair inhibition; 2.3% of 330,000 active; Potency, µM (top dose mostly 46.1 µM), for the others: at the highest dose activity change, negative = inhibition, actives largely listed as inhibitors; HEK293T ELG1-luciferase reporter, luminescence, 16 h; DNA damage induced by 5-fluorouridine; AID 504467; further: potency means the concentration at half of the fitted maximal effect; nearly all actives have a fitted effect of over 55% in size
#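 Quantitative HTS, concentration-response format. 2,000 cells/well co-treated with 5-fluorouridine and compound, 16 hr in 5% CO2 at 37 °C; ONE-Glo luminescence read after 30 min.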
# TDP1 cell noCPT: qHTS for Inhibitors of human tyrosyl-DNA phosphodiesterase 1 (TDP1): qHTS in cells in absence of CPT | DT40 Tdp1-/- hTDP1 cells, no CPT, ATP luminescence, 48 h | Potency, µM (doses to about 46.2 µM), for the others: at the highest dose activity change, negative = growth inhibition, most hits filed as inhibitors | 15% of 420,000 active | AID 686978, 2013; further: potency means the concentration at half of the fitted maximal effect; nearly all actives have a fitted effect of over 55% in size
#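 Camptothecin absent (DMSO only). Human TDP1-complemented DT40 knockout cells, 400 cells/well, 37 °C for minimum 48 hr; ATP measured via CellTiter-Glo, 30 min dark incubation, luminescence.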
# HT1080 IDH1KD tx: HT-1080 IDH1 knockdown cell toxicity (counter line) | AID 686971 | 2% of 360,000 active | Potency, µM (titrated, usually from 46.1 µM), for the others: top-dose activity, negative = toxicity, actives largely listed as cytotoxic | HT-1080 IDH1 knockdown viability, ATP luminescence, 48 h;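 further: potency means the concentration at half of the fitted maximal effect; 0% = DMSO wells and -100% = cell-free medium wells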
#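 After a 2 h attachment period, IDH1KD HT-1080 cells took pin-transferred compound for 48 h at 37 °C; ATP-based luminescence after 10 min room-temperature reagent incubation reported viability.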
# HT1080NT lethal: kills 2HG-producing HT-1080-NT fibrosarcoma cells; HT-1080-NT fibrosarcoma viability, CellTiter-Glo ATP luminescence, 48 h; Potency, µM (highest dose often 46.1 µM), inactives show top-dose activity, negative = less viability, most hits filed as cytotoxic; 1.6% of 360,000 active; AID 686970;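 further: NT is the 2HG producing partner of a matched IDH1 knockdown line; potency means the concentration at half of the fitted maximal effect; 0% = DMSO-treated cells and -100% = media-only wells without cells; nearly all actives have a fitted effect of over 55% in size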
#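 A 48-hour cytotoxicity screen used HT-1080-NT cells plated 2 hours before compound delivery. ATP-based CellTiter-Glo luminescence measured viability, normalized to DMSO and no-cell controls.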
# TDP1 cell CPT: growth inhibition of DT40 Tdp1-/-;hTDP1 cells with camptothecin (screen for TDP1 inhibitors). Potency, µM (doses to about 46.2 µM), for the others: top-dose activity change, negative = growth inhibition, actives largely listed as inhibitors. AID 686979. chicken DT40 Tdp1-/-;hTDP1 cells + 20 nM CPT, ATP luminescence, 48 h. 12% of 420,000 active; further: potency means the concentration at half of the fitted maximal effect; nearly all actives have a fitted effect of over 55% in size
#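 Cell growth measured by CellTiter-Glo luminescence after a minimum 48 h, 37 C compound exposure with 20 nM CPT in Tdp1-knockout DT40 cells stably expressing hTDP1, seeded 400/well; qHTS titration format.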
# Numbers without * were called inactive; ? = inconclusive; nt = no result shown; [ ] = another dose, or the depositor's remark. Unless noted, the call rests on the fitted dose curve; in most records, active means well fitted curve in the direction sought with a large enough effect; inconclusive means small, poorly fitted or top-dose-only effect, or another doubt; inactive means no such curve, though single readings can be large; an effect the other way counts as inactive or inconclusive. Unless noted, on the % scale 0 is the no-effect control and ±100 the full control effect.
SMILES,IL1B secr inh,ELG1 DNA repair,TDP1 cell noCPT,HT1080 IDH1KD tx,HT1080NT lethal,TDP1 cell CPT
O=C(Nc1ccc(Cl)cc1)C1CCN(C(=O)c2cccs2)CC1,-12.9,-3.4%,?,-16.5%,-3.1%,-25.6%
O=[N+]([O-])c1ccc(S(=O)(=O)N2CCn3cccc3C2c2ccccc2F)cc1 (centres undefined),nt,nt,16.4µM*,nt,nt,?
CC1CCN(C(=O)C2CCN(c3nnc(-n4cccc4)s3)CC2)CC1,0.0,-22.5%,?,-14.8%,4.0%,-28.4%
CCCCc1nn2c(=O)cc(COC(=O)Cc3ccccc3)nc2s1,nt,nt,-0.1%,nt,nt,-22.4%
O=S(=O)(c1ccccc1)N1Cc2ccccc2-n2nncc2C1,3.3,nt,20.6µM*,-0.8%,1.9%,?
COCCCn1c(N)c(C(=O)OC(C)COC)c2nc3ccccc3nc21 (centres undefined),-20.2,?,-17.2%,-2.6%,-3.7%,-8.5%
COc1cc(C2c3cc4c(c(O)c3CC3COC(=O)C32)OCO4)cc(OC)c1O (centres undefined),nt,nt,?,nt,nt,0.0708µM*
CC(=O)N1c2ccc(S(=O)(=O)NCC3CCC(C(=O)Nc4cc(C)cc(C)c4)CC3)cc2CC1C (centres undefined),nt,nt,16.4µM*,nt,nt,20.6µM*
CC12CN3CN(C1)CC(C)(C3)C2=NO,6.7,-0.4%,17.3%,9.2%,2.3%,12.6%
CC(=O)O[C@H]1CCC2C3CC[C@H]4[C@@H](O)[C@H](O)CC[C@]4(C)C3CC[C@@]21C (some centres undefined),11.1,nt,?,?,2.1%,-24.9%
OC[C@H]1O[C@@H](n2cnc3cc(Cl)c(Cl)cc32)[C@H](O)[C@H]1O,nt,nt,?,nt,nt,16.4µM*
O=C(Oc1ccccc1)N1CCC[C@@]2(CCN(Cc3nccs3)C2)C1,nt,nt,-25.1%,nt,nt,-2.4%
N#C/C=C/C#N,12.7,?,?,-2.8%,15.1%,?
CCOC(=O)Cc1csc(NC(=O)c2c(O)c3ccccc3n(CCC(C)C)c2=O)n1,12.4,?,4.61µM*,2.8%,10.6%,4.11µM*
CN1C[C@H]2CON(C)[C@H]2C[C@H]1c1cccc(Br)c1,-1.6,nt,-0.5%,3.6%,0.7%,-2.5%
CCC12CN3CC(CC)(CN(C1)C3c1ccccn1)C2=O (centres undefined),nt,nt,-21.5%,nt,nt,1.9%
Cc1ccc(OC(F)F)c(N2C(=O)C3C4CCC(O4)C3C2=O)c1 (centres undefined),4.9,?,-21.8%,0.7%,12.3%,15.4%
O=S1(=O)N(CCN2CC=C(c3c[nH]c4cc(F)ccc34)CC2)c2cccc3c2N1CCC3,-58.8*,?,16.4µM*,16.4µM*,13µM*,9.2µM*
NC(=NCCC[C@H](N)C(=O)O)N[N+](=O)[O-],nt,nt,-1.0%,nt,nt,3.0%
CC(C)CNP(=S)(c1ccccc1)C(C)(C)C (centres undefined),28.9,-18.7%,1.8%,11.2%,-1.2%,?
Cc1ccc(S(=O)(=O)Oc2ccccc2C=C2C(=O)NC(=O)NC2=O)cc1,-54.9*,nt,-12.9%,-27.8%,-9.2%,-10.3%
CN(C)C1C(=O)C(C(N)=O)=C(O)[C@@]2(O)C(=O)C3=C(O)c4c(O)cccc4[C@@](C)(O)C3[C@H](O)C12 (some centres undefined),nt,nt,-69.9%,nt,nt,8.41µM*
O=C(OCC(=O)c1ccc([N+](=O)[O-])cc1)/C(=C/c1ccc(Cl)cc1)NC(=O)c1ccccc1,-12.0,5.0%,23.1µM*,7.0%,-0.7%,16.4µM*
C[C@@]12CC[C@@H]3c4ccc(O)cc4C[C@H](CCCCCCCCCS(=O)CCCC(F)(F)C(F)(F)F)[C@H]3[C@@H]1CC[C@@H]2O (some centres undefined),nt,nt,11.9µM*,nt,nt,-57.6%
CC(Cc1ccc2c(c1)OCO2)NO (centres undefined),nt,nt,-18.6%[92.5 µM],nt,nt,-2.3%[92.5 µM]
CC1CCN(c2ccccc2NC(=O)c2cc3ccccc3o2)CC1,0.0,4.3%,?,-27.2%,-12.8%,?
O=C(CCC1CCCC1)c1c(O)c2ccccc2oc1=O,-10.9,17.9%,4.11µM*,-1.2%,-1.2%,5.17µM*
CC(C)Nc1ccc(Nc2ccccc2)cc1,-94.7*,?,6.51µM*,nt,nt,6.51µM*
